High-throughput results deposited in PubChem by several laboratories.
Mdm2 MdmX PPI: inhibitors of human Mdm2-MdmX association, primary screen, cell-based, luminescence, split luciferase, SaOS-2, uHTS; Protein Mdm4 (Homo sapiens) + E3 ubiquitin-protein ligase Mdm2 (Homo sapiens), …; AID 485346, 2010; hit rate 3% among 330,000; inhibition, % at 8 µM; SaOS-2 split-luciferase Mdm2/MdmX complementation;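 active = inhibition of at least 50% at 8 µM in the primary screen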
aSyn UTR inh: MLPCN primary screen, SNCA 5' untranslated region | alpha-synuclein 5'UTR reporter, inhibitor activity | hit rate 0.82% among 300,000 | inhibition, % (tested at 7.5 µM); in the data active = inhibition above about 60%; inconclusive = no clear call, values can overlap the other calls;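 note: H4 neuroglioblastoma cells stably carrying SNCA 5'UTR luciferase fusion; 0% = DMSO wells and 100% = positive control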
CSC inhib: cancer stem cell viability inhibitors, primary screen, luminescence. cancer stem cell-like cells viability. inhibition, % at 7.5 µM. hit rate 1.1% among 300,000; in the data active = inhibition above about 75%; inconclusive = no clear call, values can overlap the other calls; tested in HMLE shEcad cells
Gli-Sufu block: Gli-Sufu pathway antagonists, primary screen, luciferase luminescence, Sufu-KO-LIGHT cells, uHTS. inhibition, % at 5 µM. Sufu-KO-LIGHT fibroblasts, Gli luciferase reporter luminescence. AID 588413, 2011. hit rate 0.74% among 340,000;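 active = inhibition above about 55%, limit read from the data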;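 note: 0% = DMSO-treated cells and 100% = wells with medium but no cells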
697 NFkB inh: inhibitors of PMA/ionomycin-induced NF-kB reporter, 697 cells, primary screen, B-cell NF-kB inhibitor project, cell-based, luminescence, uHTS | hit rate 0.33% among 330,000 | inhibition, % at 4 µM | 697 B-cell NF-kB luciferase reporter, 16 h | AID 435022, 2010; in the data active = inhibition above about 35%
Jurkat NFkB inh: inhibitors of induced NF-kB luciferase reporter, primary screen, TCR NF-kB activation inhibitor project, cell-based, luminescence, uHTS. Jurkat, PMA/ionomycin-induced NF-kB luciferase reporter. inhibition, % at 4 µM. hit rate 0.53% among 330,000. AID 435003, 2010; in the data active = inhibition above about 50%
Jurkat NFkB conf: PMA/ionomycin-induced NF-kB reporter inhibitors, Jurkat retest, confirmation, T-cell NF-kB inhibitor project, cell-based, luminescence, single concentration. shares compounds with Jurkat NFkB inh. Jurkat NF-kB luciferase, 16 h. inhibition, % at 4 µM. hit rate 27% among 2,700;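 active = inhibition reaching about 45% at 4 µM in either replicate, limit read from the data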;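 note: plate controls were PMA/ionomycin stimulated DMSO wells for no effect and unstimulated DMSO wells for full effect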
697 NFkB conf: PMA/ionomycin-induced NF-kB reporter inhibitors, 697 retest, confirmation, B-cell NF-kB inhibitor project, cell-based, luminescence, single concentration. shares compounds with 697 NFkB inh. hit rate 35% among 2,000. 697 B-cell NF-kB luciferase, 16 h. AID 449746, 2010. inhibition, % at 4 µM; in the data active = inhibition mostly above about 28%, no sharp cut-off; inactive = mostly below about 22%
Mdm2-MdmX conf: Mdm2-MdmX complex disruptors, retested hits, confirmation, luminescence, single concentration. hit rate 55% among 10,000. Mdm2-MdmX binding, luminescent assay. AID 489028, 2010. inhibition, % at 8 µM. shares compounds with Mdm2 MdmX PPI; in the data active = inhibition above about 40%
FLuc counter: full-length luciferase signal inhibition, confirmation, counter-screen for Mdm2/MdmX interaction inhibitor project, cell-based, single concentration, SaOS-2. hit rate 77% among 6,200. inhibition, % at 8 µM. AID 504607, 2011. shares compounds with Mdm2 MdmX PPI. SaOS-2 full-length luciferase counterscreen, luminescence;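 active = mean inhibition at 8 µM reaching about 37%, which flags the compound as non-specific, limit read from the data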;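 note: p53-null SaOS-2 cells with luciferase driven by a doxycycline-inducible promoter; compound on cells about two nights before reading with doxycycline added after day one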
An asterisk follows results filed as active; i = inactive; ? = inconclusive; / = no result shown. Shown are actives, neighbours in structure and some others; about 4.5% of the full set was active somewhere.

SMILES	Mdm2 MdmX PPI	aSyn UTR inh	CSC inhib	Gli-Sufu block	697 NFkB inh	Jurkat NFkB inh	Jurkat NFkB conf	Mdm2-MdmX conf	FLuc counter	others
COc1cc(-c2noc(C)c2-c2ccc3[nH]ccc3c2)cc(OC)c1OC	82*	-11	7	38	-8	65*	51*	77*	54*
CN(C)CCCn1cnc2c(c1=N)C(c1ccccc1)c1ccc3ccccc3c1O2 (stereo not drawn)	100*	90*	104*	12	2	87*	24	100*	52*
O=C(O)c1cccc(NC(=S)NC(NC(=O)c2ccco2)C(Cl)(Cl)Cl)c1 (stereo not drawn)	20	-3	-10	13	11	6	/	/	/
COc1cc(C2CC(=O)c3cnc(N4CCN(Cc5ccccc5)CC4)nc3C2)cc(OC)c1OC (stereo not drawn)	52*	-10	53	-10	-73	59*	16	68*	52*
COc1ccc(S(=O)(=O)N2CCCC2CNC(=O)C(=O)NCCc2ccccc2)cc1 (stereo not drawn)	60*	-48	41	-6	-32	54*	29	67*	64*
FC(F)(F)c1nnc2c(Sc3ccccc3)nc3ccc(Cl)cc3n12	97*	-7	0	19	67*	85*	-17	99*	21	697 NFkB conf=14
O=C1CCc2cc(S(=O)(=O)N3CCCC3C(=O)NC3CCCCCCC3)ccc2N1 (stereo not drawn)	25	12	10	4	5	2	/	/	/
O=C(Nc1cccc(C(=O)O)c1)Nc1ccc2c(c1)OCO2	54*	99*	4	-62	71*	88*	69*	63*	50*	697 NFkB conf=69*
CN=c1scc(C)n1/N=C/c1ccc2c(c1)OCO2	-36	35	-2	-83	-273	-131	/	/	/	697 NFkB conf=-262
COc1ccc2nc(-c3ccc(F)cc3)sc2c1	-138	-2	3	-160	-311	-127	/	/	/	697 NFkB conf=-404
CCOC(=O)CSc1nc2sc(C)c(C)c2c(=O)[nH]1	20	-5	/	4	14	7	/	/	/
Cc1cc(NCc2ccccc2)n2ncc(-c3ccccc3)c2n1	-27	-72	48	-76	i	-135	/	/	/	697 NFkB conf=-397
S=C1N(c2ccccc2)C(c2cccc3ccccc23)N2CCCN12 (stereo not drawn)	-1	-10	3	8	-22	-15	/	/	/
COc1cccc(NC(=O)C(=S)NC2CCCCC2)c1	-281	-85	6	-121	-164	-220	-91	/	/
O=C(Nc1ccc(S(=O)(=O)N2CCOCC2)cc1)c1ccc([N+](=O)[O-])o1	39	-120	?	4	-42	11	/	/	/
COC(=O)C/C(O)=C(/N=Nc1cccc(C(F)(F)F)c1)C(=O)OC	-5	11	-13	-15	16	23	/	/	/
CC(=O)OCCN(C)c1cc(SC(C)C)c2nonc2c1[N+](=O)[O-]	15	-1	-16	5	-12	3	/	/	/
CN(Cc1ccccc1)S(=O)(=O)c1ccc(NC(=S)NC(=O)C2CCCC2)cc1	56*	-58	66	-5	-48	63*	16	58*	61*
CCc1cc2cc(C(=O)Nc3ccccc3F)sc2s1	-153	-134	-1	-66	2	-218	-104	/	/
Cc1ccc(-n2[nH]c(=O)c(-c3ccccn3)c2C)cc1	79*	97*	-13	16	-25	58*	26	81*	54*
Cc1ccc(NC(=O)c2sc3ccccc3c2Cl)nc1	-59	-11	7	-64	-311	-56	/	/	/	697 NFkB conf=-275
CCCOc1ccc(/C=N/Nc2cc(N3CCOCC3)ncn2)c(O)c1	73*	3	98*	18	-71	55*	76*	81*	24
Cc1ccc(N2C(=O)c3cccc4c(N)ccc(c34)C2=O)c2cccnc12	62*	100*	51	41	-213	75*	43	61*	80*
CCOC(=O)c1sc(N)c(C(=O)Nc2ccccc2OC)c1C	56*	30	59	0	-29	71*	18	65*	57*
CC(=O)N1CCc2c(sc(NC(=O)Cc3ccc(C)cc3C)c2C#N)C1	10	-11	7	32	-13	-6	/	/	/
SMILES	Mdm2 MdmX PPI	aSyn UTR inh	CSC inhib	Gli-Sufu block	697 NFkB inh	Jurkat NFkB inh	Jurkat NFkB conf	Mdm2-MdmX conf	FLuc counter	others
CCC(=O)N1N=C(c2cccs2)CC1c1ccc(OC)cc1 (stereo not drawn)	-12	-23	-8	4	-29	-9	/	/	/
c1ccc(-c2nc3ccccn3c2NC2CCCC2)nc1	30	-17	2	8	-16	-4	/	/	/
Cc1cc(C(=O)COC(=O)c2ccccc2O)c(C)n1CC1CCCO1 (stereo not drawn)	94*	/	/	58*	52*	74*	86*	97*	36	697 NFkB conf=43*
Cc1ccnc2c1ccc1cccnc12	84*	/	/	92*	-14	69*	64*	86*	23
Fc1ccccc1/C=N/Nc1nc(-c2ccccn2)nc2ccccc12	82*	81*	37	/	-23	61*	-8	78*	57*
COc1ccc([C@@H]2[C@@H]3C(=O)N(C(C)(C)C)C(=O)[C@@H]3[C@]3(Cc4ccccc4)C(=O)N(c4ccc(OC)cc4)C(=O)N23)cc1	-1	7	-23	0	10	0	/	/	/
COc1ccc2[nH]c(=O)c(CN(Cc3cccs3)S(=O)(=O)c3c(C)ccc4nsnc34)cc2c1	64*	89*	47	6	-51	57*	27	68*	73*
CCN(CC)S(=O)(=O)c1ccc(N/N=C/c2cc(OC)ccc2O)nc1	80*	87*	104*	47	-57	52*	-3	83*	23
COc1cccc(Cn2c(-c3nonc3N)nc3ccccc32)c1	54*	96*	54	15	-19	51*	34	56*	70*
COCCN(C(=O)CCC(=O)Nc1ccccn1)C(C(=O)NC1CCCC1)c1ccc(OC)cc1 (stereo not drawn)	14	23	-7	12	-2	-4	/	/	/
